High-throughput results from PubChem.
KB-V1 MDR tox: KB-V1 MDR subline cytotoxicity; KB-V1 MDR cells viability, CellTiter-Glo, 72 h; Potency, µM (top dose mostly 46.1 µM), hits mostly cytotoxic; hit rate 3.4% among 400,000; AID 1347076; further: nearly all actives have a fitted effect of over 60% in size
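Potencies derive from concentration-effect curves fitted to normalized luminescence (CellTiter-Glo) of KB-V1 cells treated for 72 h at 37 degrees C in phenol-red-free DMEM containing 10% FBS.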
KB-3-1 cytotox: kills parental KB-3-1 adenocarcinoma cells; KB-3-1 viability, CellTiter-Glo ATP luminescence, 72 h; Potency, µM (titrated, usually from 46.1 µM), usual class: cytotoxic; hit rate 1.4% among 400,000; AID 1347075; further: nearly all actives have a fitted effect of over 60% in size
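Parental KB-3-1 adenocarcinoma cells in phenol-red-free DMEM with 10% FBS were pin-treated with compounds at several concentrations, incubated 72 h at 37 °C, and viability read by CellTiter-Glo luminescence; concentration-effect curves were fitted after normalization.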
RORg inh: inhibitors of mouse ROR gamma transcriptional activity; P51450; Drosophila S2 Gal4-RORgamma UAS-luciferase reporter, 20 h; Potency, µM (doses to about 53.6 µM), usual class: inhibitors; hit rate 5.4% among 310,000; further: nearly all actives have a fitted effect of over 60% in size
Target sequence (P51450 whole entry, looked up, the tested form may be a part): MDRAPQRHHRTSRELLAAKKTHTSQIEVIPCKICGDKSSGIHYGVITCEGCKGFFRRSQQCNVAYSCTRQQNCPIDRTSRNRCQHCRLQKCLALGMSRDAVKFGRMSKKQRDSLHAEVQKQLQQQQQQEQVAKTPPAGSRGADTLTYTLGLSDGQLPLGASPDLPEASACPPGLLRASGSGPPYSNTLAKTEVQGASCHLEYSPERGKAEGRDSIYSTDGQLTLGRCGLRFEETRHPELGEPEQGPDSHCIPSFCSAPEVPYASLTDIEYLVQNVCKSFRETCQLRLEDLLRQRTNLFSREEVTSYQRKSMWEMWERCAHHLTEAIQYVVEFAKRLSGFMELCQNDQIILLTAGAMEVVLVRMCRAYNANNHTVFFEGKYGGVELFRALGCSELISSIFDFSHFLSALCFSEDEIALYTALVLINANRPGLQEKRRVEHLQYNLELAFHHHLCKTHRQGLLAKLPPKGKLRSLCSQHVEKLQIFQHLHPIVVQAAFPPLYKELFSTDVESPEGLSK
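Schneider cells (Drosophila), stable Gal4 DBD–ROR gamma + UAS-luc; 1 hr cmpd preincubation; Cu2+ induction 700 uM final; 20 hr ambient; luminescence.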
SW480 rerep: inducers of DNA re-replication in SW480 colon cancer cells; SW480 DNA re-replication, Hoechst DNA content imaging, 48 h; Potency, µM (titrated, usually from 46.1 µM), usual class: activators; hit rate 1.8% among 340,000; AID 624297; further: nearly all actives have a fitted effect of over 55% in size
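Image-based DNA-content assay: after two days of treatment, nuclei were labelled with the DNA dye Hoechst and imaged, and hits were compounds raising the count of nuclei showing high fluorescence intensity.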
Gal4-VP16 FLuc: counter-screen for ROR gamma inhibitors: Gal4-VP16 reporter; Drosophila S2 Gal4-VP16 UAS-luciferase, luminescence, 20 h; Potency, µM (doses to about 53.6 µM), most hits filed as inhibitors; hit rate 3.5% among 310,000; AID 2546;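 further: Gal4-VP16 expression switched on by copper sulfate through the metallothionein promoter; nearly all actives have a fitted effect of over 50% in size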
MCF10A rereplic: induces DNA re-replication in MCF 10a normal breast cells. MCF 10A DNA re-replication, Hoechst nuclear intensity, 48 h. Potency, µM (titrated, usually from 46.1 µM), usual class: activators. hit rate 2.9% among 350,000; further: nearly all actives have a fitted effect of over 50% in size
Numbers stand for hits; i = inactive; ? = inconclusive; nt = not tested or not shown; ! = not active in a repeat; [ ] = remark or other dose. Compounds with a hit are over-represented: about 10% of the library has one in this group of screens. The call rests on the fitted dose curve; in most records, active means well fitted curve in the direction sought with a large enough effect; inconclusive means small, poorly fitted or top-dose-only effect, or another doubt; inactive means no such curve, though single readings can be large; an effect the other way counts as inactive or inconclusive.

SMILES | KB-V1 MDR tox | KB-3-1 cytotox | RORg inh | SW480 rerep | Gal4-VP16 FLuc | MCF10A rereplic
O=C(Nc1ccccc1)N1CCC(c2nc(-c3ccc(S(=O)(=O)N4CCOCC4)cc3)no2)CC1 | 4.1µM | 4.6µM | i[10 µM] | 5.8µM | i | 1.8µM
COc1cc(CNn2cn[nH]c2=S)ccc1OCC(=O)NC(C)(C)C | i | i | i | i | i | i
Brc1cc2ccccc2[n+](Cc2ccccc2)c1 | i | ? | nt | ? | nt | i
O=C1c2ccccc2C(=O)c2c(/C=C/N3CCCCC3)ccnc21 | 2.3µM | 7.3µM | nt | 21µM | nt | ?
Cc1ccc(N2NC(=O)/C(=C\c3cc4c(cc3[N+](=O)[O-])OCO4)C2=O)cc1C | i | ? | i | i | ? | 18µM
CC(C)CNC(=S)NC(=O)c1ccccc1Cl | i | i | 5.01µM | i | 11.2µM | i
COc1ccccc1CCn1c(=O)c(-c2cccc(Cl)c2)nc2cncnc21 | nt | nt | i | nt | i | nt
O=C(Nc1nc2c(F)cc(F)cc2s1)c1ccccn1 | ? | ? | 0.22µM | i | 2µM | i
COc1ccc(C(=O)N2CCN(c3ncnc4c(-c5ccccc5)nsc34)CC2)cc1 | i | i | i | i | i | i
CCOC(=O)c1c(CN2CCOCC2)oc2ccc(OC)cc12 | 16.4µM | i | i | i | i | i
O=C(Cc1c(Cl)cccc1Cl)OCC(=O)c1ccc[nH]1 | ? | i | nt | nt | nt | nt
O=C(CSc1ncnc2sc3c(c12)CCCC3)NC1CCS(=O)(=O)C1 (stereo not given) | 9.2µM | i | nt | i | nt | i
COc1cccc(NC(=O)CSc2nc3c(oc4ccccc43)c(=O)n2Cc2ccco2)c1 | i | i | nt | nt | nt | nt
O=C(/C=C/c1ccccc1)CCN1CCOCC1 | ? | ? | nt | 8.2µM | nt | ?
COc1ccc(Cl)cc1-c1n[nH]c(=S)n1C1CCCCC1 | i | i | 4µM | i | 7.9µM | i
Cc1ccc2[nH]c3c(N4CCCCCC4)ncnc3c2c1 | nt | nt | i[0.365 µM] | nt | nt | nt
CCN(CC)C(=O)c1c(NC(=O)c2ccccc2F)sc2c1CCC(C(C)(C)C)C2 (stereo not given) | i | i | nt | nt | nt | nt
Cc1ccc(/C=N/Nc2nncc(-c3ccccc3)n2)o1 | i | i | 8.9µM | ? | 13µM | i
COc1ccc(N2CCc3c(C)nc4c(OC)cccc4c32)cc1 | ? | 4.61µM | 20µM | ? | i | ?
C=CCN(c1ccccc1)S(=O)(=O)c1cccc(C(=O)Nc2nc3ccccc3[nH]2)c1 | i | i | 2.8µM | i | 4.5µM | i
COCCOC(=O)C1=C(C)N(Cc2ccccc2)C(=O)NC1c1cccc(OC)c1OC (stereo not given) | i | i | ? | i | i | i[0.0737 µM]
CCCCCOC(=O)CSc1ncnc2sc3c(c12)CCC(C)C3 (stereo not given) | i | i | nt | nt | nt | nt
O=[N+]([O-])c1ccc(N(CC2CO2)S(=O)(=O)c2ccccc2)cc1 (stereo not given) | i | i | i | i | i | i
Cc1ccc(/C=N/NC(=O)c2cccs2)cc1[N+](=O)[O-] | 14.6µM | i | i | i | i | i
O=C(CNC(=S)NC(=O)c1ccco1)c1ccccc1 | i | i | ? | i | i | i
SMILES | KB-V1 MDR tox | KB-3-1 cytotox | RORg inh | SW480 rerep | Gal4-VP16 FLuc | MCF10A rereplic
CCn1cc(C(=O)NCc2ccc(Cl)cc2)c(=O)c2cc(S(=O)(=O)N(C)C)ccc21 | 15µM | i | i | ? | i | ?
CC(=O)Nc1ccc(S(=O)(=O)N(C)CC(=O)OC(C)C(=O)NC2(C#N)CCCCC2)cc1 (stereo not given) | i | i | nt | nt | nt | nt
Cc1cccc(NC(=O)C[n+]2ccc(N(C)C)cc2)c1 | i | 13µM | i | i | i | ?
Cc1oc2ncn(C)c(=O)c2c1C(=O)NCc1ccccc1 | i | i | nt | nt | nt | nt
Cc1cc(-n2c(C)cc(C(=O)CCl)c2C)no1 | ? | ? | 6.31µM | ? | ? | 3.26µM
C[C@H](N)C(=O)N[C@@H](Cc1ccc(F)cc1)C(=O)N[C@@H](CCCN=C(N)N)C(=O)N[C@@H](CC1CCCCC1)C(=O)N[C@@H](CCCCN=C(N)N)C(=O)N[C@@H](Cc1ccc(O)cc1)C(N)=O | nt | nt | i | nt | i | nt
CCC(c1nnnn1CCOC)N(Cc1ccc(C)cc1)Cc1cc2cc(OC)ccc2[nH]c1=O (stereo not given) | 23µM | ? | i | i | i | i
CCOC(=O)c1c(C)oc2ccc(N(C(=O)c3ccncc3)S(=O)(=O)c3ccc(F)cc3)cc12 | ? | i | nt | nt | nt | nt
CCCOc1cccc(C(=O)N(Cc2ccc(OC)c(OC)c2)C2CCS(=O)(=O)C2)c1 (stereo not given) | 16µM | i | i | i | i | i
COc1ccc(S(=O)(=O)NCc2ccc(C(=O)N3CCN(Cc4ccccc4)CC3)cc2)cc1 | i | i | i | i | i | i
COc1ccc(N/C=C/C(=O)c2ccc(Cl)cc2)cc1 | i | i | i | i | i | ?
Cc1nc(NC(=O)CN(C)S(=O)(=O)c2ccc(Br)cc2)sc1C | 18µM | i | i | i | i | i
CCOC(=O)C1=C(C)Nc2nc(SCC)nn2C1c1ccc(OC)cc1 (stereo not given) | ? | i | i | i | i | i
CN(C)/C=N/C(=S)Nc1ccccc1F | i | i | i | i | i | i
O=C(CC(=O)c1ccccc1)Nc1cc(C(F)(F)F)ccc1Cl | ? | i | ? | i | ? | i
COc1cccc(C2=Nn3c(nnc3-c3ccc(OC)cc3OC)SC2)c1 | nt | nt | i | nt | i | nt
CCc1ccc(/C=C2/Sc3ccccc3N(CC(=O)NCCCN3CCOCC3)C2=O)cc1 | i | i | i | ? | ? | ?
C[C@H]1C[C@@H]2[C@H]3CCC4=CC(=O)C=C[C@@]4(C)[C@@]3(Cl)[C@@H](O)C[C@]2(C)[C@]1(OC(=O)c1ccco1)C(=O)CCl | nt | nt | ? | i | i | i
Cc1ccc(NC(=O)c2cc(S(=O)(=O)NCCC3=CCCCC3)ccc2F)cc1F | 10µM! | 10µM! | ? | ? | ? | ?
CCn1c(=O)c(=O)[nH]c2cc(C(=O)NC3CCCc4ccccc43)ccc21 (stereo not given) | i | 10µM | i | ? | i | ?
CC(C)N(C(=O)[C@H]1CC(CC(=O)NCc2cccc(C(F)(F)F)c2)C(=O)N2CCc3c([nH]c4ccccc34)[C@]12C)C(C)C (stereo not given in full) | i | i | nt | i | nt | ?
COc1ccc2nc(-c3ccco3)c(-c3ccco3)nc2c1 | ? | i | ? | ? | i | ?
CCn1cc(C(=O)NC(C)C23CC4CC(CC(C4)C2)C3)cn1 (stereo not given) | ? | i | i | i | i | i
COc1ccc(-c2nsc3c(N4CCN(S(=O)(=O)c5ccccc5F)CC4)ncnc23)cc1 | i | i | i | i | i | i
CC(C)(C)NC(=O)COc1ccc(CNCc2ccccn2)cc1 | i | i | i | i | i | 16.4µM
CSc1ccc(CN(C)Cc2nc3ccccc3c(=O)[nH]2)cc1 | 20.6µM | i | ? | i | ? | i
COc1ccc(/C=N/Nc2nnc(C)n2N)cc1OC | i | i | 11µM | ? | ? | ?
